# Source: PubChem BioAssay (several laboratories)
# Most compounds without a hit are left out; they make up all but 0.98% or so of the library.
# Mtb betalactam – beta-lactam sensitization of Mtb H37Rv; M. tuberculosis H37Rv growth with meropenem, percent inhibition; inhibition, % at 25 µM; 330,000 compounds, 0.27% hits; AID 434955; call rule not given here;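 also: growth measured after seven days incubation then overnight dye step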
# PfHsp40 yeast – compounds rescuing yeast from Plasmodium falciparum HSP40 toxicity; S. cerevisiae expressing PfHsp40, growth rescue, ATP luminescence; growth rescue, % at 12.5 µM; AID 504582; 340,000 compounds, 0.68% hits; in the data active = growth rescue above about 28%, passing the limit was not always enough;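 also: yeast W303a lacking pdr1 and pdr3 grown in galactose medium; growth measured after three days at 30 °C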
# FadD28 FP inh – inhibitors of Mycobacterium tuberculosis FadD28 bisubstrate binding | FadD28 bisubstrate probe binding, fluorescence polarization | inhibition, % at 12.5 µM | 360,000 compounds, 0.22% hits | AID 588549; in the data active = inhibition above about 8.5%, passing the limit was not always enough
# Rv3671c inh – inhibits the M. tuberculosis serine protease Rv3671c; P9WHR9; inhibition, % at 5.96 µM; 320,000 compounds, 0.048% hits; in the data active = inhibition above about 38%;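 also: extracellular domain of Rv3671c used as enzyme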
# Target sequence (P9WHR9 whole entry, looked up, the tested form may be a part): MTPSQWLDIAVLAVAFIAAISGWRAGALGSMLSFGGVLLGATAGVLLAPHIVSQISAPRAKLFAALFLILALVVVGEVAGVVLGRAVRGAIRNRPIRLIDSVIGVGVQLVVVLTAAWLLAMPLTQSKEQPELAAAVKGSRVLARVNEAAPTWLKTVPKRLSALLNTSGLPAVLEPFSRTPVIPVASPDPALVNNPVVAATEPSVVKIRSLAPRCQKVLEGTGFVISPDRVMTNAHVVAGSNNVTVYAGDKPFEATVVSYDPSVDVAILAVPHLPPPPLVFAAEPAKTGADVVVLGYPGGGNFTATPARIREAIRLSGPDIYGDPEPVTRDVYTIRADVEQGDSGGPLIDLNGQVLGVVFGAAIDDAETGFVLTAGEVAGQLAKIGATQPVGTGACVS
# Yp Topo-I inh – inhibitors of Yersinia pestis topoisomerase I. 360,000 compounds, 0.064% hits. Y. pestis Topo-I cleavage product accumulation, plate reader. activity, % at 10 µM; in the data active = activity above about 50%, passing the limit was not always enough
# UGM FP inh – blocks M. tuberculosis UGM enzyme; P9WIQ1; purified UGM, fluorescence polarization probe displacement; inhibition, % at 10 µM; 320,000 compounds, 0.06% hits; AID 504406; in the data active = inhibition above about 10%, passing the limit was not always enough
# Hits are given with their value; – = inactive; ? = inconclusive; · = no result shown.
SMILES,Mtb betalactam,PfHsp40 yeast,FadD28 FP inh,Rv3671c inh,Yp Topo-I inh,UGM FP inh
O=C(CCN1c2ccccc2Sc2ccccc21)OCC(=O)N1CCN(C(=O)c2ccco2)CC1,–,–,–,–,52,–
Nc1ccn([C@@H]2O[C@H](CNCc3ccc(-c4cc(C(F)(F)F)ccc4Cl)o3)[C@@H](O)[C@H]2O)c(=O)n1,·,·,–,·,–,·
Cc1ccc(S(=O)(=O)/N=C2/NC(=O)/C(=C/c3cc([N+](=O)[O-])ccc3O)S2)cc1,–,–,33.2,–,–,–
CCOC(=O)C1CCCN(C(=O)c2cc(Nc3ccc(OC)cc3)nc3ccccc23)C1 (configuration not stated),–,–,22,–,–,–
CCN1C(=O)C(CC(=O)NCCc2ccccc2)N(NC(=O)c2ccc(Br)cc2)C1=S (configuration not stated),·,·,–,·,–,·
CC(CNC(=O)CCCn1c(=O)c2cccn2c2cccnc21)c1ccccc1 (configuration not stated),·,·,–,·,–,·
NC(=O)c1cnc(Cc2c[nH]c3ccccc23)c(I)c1,·,·,–,·,–,·
O=C(O)c1cccc(NN=C2c3ccccc3-c3ccccc32)c1,·,269,13,·,–,·
CCCCn1c(O)c(/C=C/C=C/C=Nc2ccccc2)sc1=S,–,42,–,–,–,–
CCc1nc2c(OCc3ccccc3)cccn2c1N(C)C(=O)C(C)C,·,·,–,·,–,·
CCCNC(=O)C1(C)CCCN(C(=O)C2(c3ccc(Cl)cc3)CCCC2)C1 (configuration not stated),·,·,–,·,–,·
Cc1noc2ncnc(SCc3ccc(C(F)(F)F)cc3)c12,–,?,–,–,–,–
COc1ccc(NC(=O)COC(=O)c2ccc([N+](=O)[O-])o2)cc1Cl,–,–,–,–,–,–
O=C(O)c1cccc2c1-c1ccccc1/C2=N\Nc1ccccc1,–,·,?,–,–,–
Cc1nc2c(OCc3cc(Cl)cc(Cl)c3)cccn2c1N(C)C(=O)CCC1CCCC1,·,·,–,·,–,·
Cc1ccc(CNC(=O)C(Cc2ccccc2)NS(=O)(=O)c2ccc(Br)s2)cc1 (configuration not stated),–,–,50,–,–,–
COc1cc(NC(=O)C2CCCN(c3ncnc4c3nc3n4CCCCC3)C2)cc(OC)c1OC (configuration not stated),–,44,–,–,–,–
CNc1ncnc2c1ncn2[C@H]1CN(Cc2cccc3ccccc23)C[C@@H](CO)O1,·,·,–,·,–,·
O=C(NCc1cccc(OC(F)(F)F)c1)c1ccc2c(c1)S(=O)(=O)c1cc(Cl)ccc1C2=O,–,–,–,–,–,–
Cc1[nH]nc(SCC(=O)N2CCCCC2)c1[N+](=O)[O-],–,–,–,–,–,–
O=C1NCCc2onc(-c3ccc(Br)cc3)c21,·,·,–,·,·,·
Cc1ccc(CNS(=O)(=O)c2ccc(Cl)s2)cc1,·,·,–,·,–,·
Oc1c(C(c2ccc(Cl)cc2)N2CCCC2)cc(Cl)c2cccnc12 (configuration not stated),–,52.8,–,–,–,–
CC1(C)CCC[C@]2(C)[C@H]3Cc4cc(O)ccc4O[C@]3(C)CC[C@@H]12,–,92.6,–,–,–,–
N#C/C(=C(/O)COC(=O)Cc1c[nH]c2ccccc12)c1nc2ccccc2[nH]1,–,80,–,–,–,–
SMILES,Mtb betalactam,PfHsp40 yeast,FadD28 FP inh,Rv3671c inh,Yp Topo-I inh,UGM FP inh
CCN(C(=O)COC(=O)c1cc(Cl)ccc1OC)c1c(N)n(Cc2ccccc2)c(=O)[nH]c1=O,–,–,–,–,–,12.2
Cc1ccc(C(=O)CN2/C(=C(\O)c3ccccc3)C(=O)c3ccccc3S2(=O)=O)c(C)c1,–,35.3,–,–,–,–
O=C(O)c1ccccc1-c1c2cc(I)c(=O)c(I)c-2oc2c(I)c(O)c(I)cc12,–,34,–,–,–,–
CN(C)c1ccc(C=c2c3ccccc3n3c2cc(-c2ccccc2)[n+]3C)cc1,·,–,–,·,–,·
c1ccc2c(c1)nc1n2CCN1CCN1CCCC1,–,44,–,–,–,–
O=C(O)c1ccc2[nH]c3c(c2c1)CCCC3,–,35,–,·,–,–
CSc1nc2[nH]c(=O)n(O)c(=O)c2n1Cc1ccccc1,·,–,–,·,–,·
CCOC(=O)c1ccccc1NC(=O)CSc1ccc(-c2ccccn2)nn1,–,211,–,–,–,–
CCN(CC(=O)Nc1c(F)cccc1F)C(=O)c1ccc(OC)c(S(=O)(=O)NC2CCCC2)c1,·,·,–,·,–,·
CCC(=NNS(=O)(=O)c1ccc(C)cc1)c1ccc(OC)c(C)c1,·,·,–,·,–,·
O=c1ccc2[n+]([O-])c3ccc(O)cc3oc-2c1,·,–,98,·,396,·
COc1ccc2c(c1)OC[C@H]1[C@H]2N2C(=O)c3cc(OC)c(OC)cc3NC(=O)[C@@]2(C)[C@H]1c1ccccc1,–,44,–,–,–,–
Cc1ccc(-c2nc3sc(C#N)c(N)n3c(=O)c2C#N)cc1,–,–,–,–,–,13
C[C@H](NC(=O)c1ncn2c1C(=O)NC[C@@H]2C)C(=O)OC(C)(C)C,·,·,–,·,–,·
c1ccc(CN2CCN(CCN3CCn4c3nc3ccccc34)CC2)cc1,–,–,–,–,–,–
Cn1c(NCCc2ccncc2)nc2cc(-c3ccccc3)sc2c1=O,·,·,–,·,–,·
C/C(=N\N=C(/N)SC1CC(=O)N(c2ccc(Br)cc2)C1=O)c1cccs1 (configuration not stated),–,–,10,–,–,–
CC1(C(=O)O)CCCN(C(=O)c2ccc(OC(F)F)cc2)C1 (configuration not stated),·,·,–,·,–,·
CC(C)=CCc1c2c(c3occ(-c4ccc(O)cc4)c(=O)c3c1O)C=CC(C)(C)O2,–,39,–,–,–,–
COc1cccc(/C=C(/C(=O)OCC(N)=O)c2ccccc2)c1,–,–,–,–,–,–
COc1cccc2c1C(=O)c1c(O)c3c(c(O)c1C2=O)CC(O)(C(C)=NO)CC3OC1CC(N)C(O)C(C)O1 (configuration not stated),·,–,63,·,–,·
CN1OC[C@@H]2CN(C(=O)C(C)(C)C)[C@H](c3ccc(-c4cccnc4)cc3)C[C@@H]21,·,·,–,·,·,·
O=C(Cc1ccccc1)NC1CCCCC1,·,·,–,·,–,·
CCC(CC)C(=O)N(C)c1c(C)nc2c(OCc3cccc(OC)c3)cccn12,·,·,–,·,–,·
Cc1ccc(CNC(=O)[C@H](Cc2ccccc2)NC(=O)c2ccco2)cc1,–,–,–,–,–,–
COc1ccccc1-c1ccc(SCc2ccc(C)cc2)nn1,–,26,–,–,–,–
C(=C\CSc1nnnn1-c1ccccc1)/CSc1nnnn1-c1ccccc1,–,–,–,–,60,–
CN1CCN(C(c2ccccn2)c2cc(Cl)c3cccnc3c2O)CC1 (configuration not stated),–,400.7,–,–,–,–
CC(NC(=S)NC1CCC(C(C)(C)C)CC1)c1ccccc1 (configuration not stated),–,71.3,–,·,–,–
CC1(C)CCC[C@]2(C)[C@H]3CC(=O)O[C@]3(C)CC[C@@H]12,–,–,–,–,–,–
